Drawing on PubChem BioAssay (NCATS), this text covers Potency for 26 compounds.

Inconclusive results are not listed. Where a call stands in place of a potency, no number is given. Calls of active or inactive are those of the source. The call rests on the fitted dose curve; in most records, active means well fitted inhibition curve with a large enough effect; inconclusive means small, poorly fitted or top-dose-only effect; inactive means no such curve, though single readings can be large or run the other way.
Potency means the concentration at half of the fitted maximal effect.

N-terminal Xaa-Pro-Lys N-methyltransferase 1 (Homo sapiens), sequence (Q9BV86 whole entry, looked up): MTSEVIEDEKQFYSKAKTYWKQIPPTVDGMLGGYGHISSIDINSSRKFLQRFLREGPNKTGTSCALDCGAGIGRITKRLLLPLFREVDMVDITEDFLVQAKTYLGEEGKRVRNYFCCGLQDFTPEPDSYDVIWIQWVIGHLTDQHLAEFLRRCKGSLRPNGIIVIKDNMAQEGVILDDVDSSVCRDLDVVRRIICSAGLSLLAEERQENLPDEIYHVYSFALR

This experiment concerns the target N-terminal Xaa-Pro-Lys N-methyltransferase 1 (Homo sapiens) (UniProt Q9BV86). Kind of experiment: qHTS Assay for Inhibitors of N-terminal methyltransferase 1 (NTMT1): LOPAC validation of the NTMT1 SAHH-coupled ThioGlo3 Assay (AID 1347143).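 Further: SAH from peptide methylation measured as thiol fluorescence via SAHH coupling and ThioGlo3; nearly all actives have a fitted effect of over 70% in size.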 The following applies: recombinant NTMT1, SAHH-coupled ThioGlo3 fluorescence; series mostly up to 114 µM. The text has this:
Assay Submitter (PI): Rong Huang Ph.D, Purdue University, West Lafayette, IN 47907 The N-terminal methytransferase 1 is the first methyltransferase that methylates protein alpha-N-amines and plays an important role in regulating cell mitosis, chromatin interactions and DNA repair. It is observed to be over-expressed in various cancer patient tissues like malignant melanoma and colorectal cancer tissues. Knockdown of NTMT1 in cancer cells causes cell mitotic defects and enhances sensitivity to DNA damaging chemotherapeutics. […] These critical cellular processes in which NTMT1 is implicated, coupled with emerging links to cellular dysfunction, strengthen the inference that NTMT1 is a compelling novel anticancer target. Progress have been made in understanding the molecular properties of NTMT1 and the biological consequences of protein alpha-N-terminal methylation, but there are no specific small molecule probes available for NTMT1 to fully characterize its MTase activity. To address this unmet need, a panel of assay is created and established to enable quantitative high-throughput screening (qHTS) for novel, potent, and selective small molecule NTMT1 inhibitors. Two orthogonal qHTS that use different reagents (ThioGlo vs. MTaseGlo) are developed for primary robotic screening against the NCATS chemical library of more than 400,000 small molecules. Identified inhibitors are reacquired, validated, and further characterized. […] A pilot screen against the LOPAC library of 1280 compounds is carried out to assess performance of the optimized qHTS in 1536-well plate format. Early Translation Branch (ETB) National Center for Advancing Translational Sciences (NCATS) National Institute of Health (NIH)
Materials: NTMT1 enzyme, substrate SPKRIA, control peptide RCC1-6 is provided by the Huang laboratory. ThioGlo3 Assay: In brief, 125nM NTMT1 enzyme was dispensed into a 1536-well assay plate with Aurora Discovery BioRAPTR Flying Reagent Dispenser (FRD, Beckton-Dickenson). Compounds (at various concentration) or 1uM RCC1-6 (SPKRIA) control were transferred to the assay plate using the Kalypsys 1536-pintool apparatus. After 1 min of room temperature incubation, 1uL of substrate (100uM SAM, 10uM SAHH, 15uM ThioGlo3) was added to the wells bringing the final assay volume to 4uL. Initial (background) fluorescence readout (EX: 340nm, EM: 450nm) was then detected using the PerkinElmer ViewLux microplate imager and a final fluorescence readout was taken after 30 min of room temperature incubation. The data was normalized to the background fluorescence.
On to `CC(C)OC(=O)C(C)(C)Oc1ccc(C(=O)c2ccc(Cl)cc2)cc1`, for which the Potency entry is “inactive”.

Consider `O=C(O)CCc1nc(-c2ccccc2)c(-c2ccccc2)o1`, for which the Potency entry was “inactive”.

For `CCCNC(=O)NS(=O)(=O)c1ccc(Cl)cc1`, the Potency entry is “inactive”.

For the compound `CCCCC1C(=O)N(c2ccccc2)N(c2ccccc2)C1=O`, the Potency entry is “inactive”.

For the compound `CCN(CC)CCOC(=O)c1ccc(N)cc1`, the Potency result is “inactive”.

In the case of `CN(C)CCC(c1ccccc1)c1ccccn1` (stereo unspecified), the Potency entry was “inactive”.

On to `O=C(NCCN1CCOCC1)c1ccc(Cl)cc1`, for which the Potency entry is “inactive”.

Turning to `C[N+](C)(C)CCCCCC[N+](C)(C)C`, the Potency entry is “inactive”.

With `COc1ccccc1N1CCN(CCCNc2cc(=O)n(C)c(=O)n2C)CC1`, the Potency entry is “inactive”.

In the case of `CCN(CC)CCNC(=O)c1ccc(N)cc1`, the Potency result was “inactive”.

As to `CC(=O)O[C@]1(C(C)=O)CC[C@H]2[C@@H]3C=C(Cl)C4=CC(=O)[C@@H]5C[C@@H]5[C@]4(C)[C@H]3CC[C@@]21C`, the Potency result is “inactive”.

Regarding `Cc1cccc(C)c1OCC(C)N` (stereo unspecified), the Potency entry was “inactive”.

Turning to `CC(=O)CCCCn1c(=O)c2c(ncn2C)n(C)c1=O`, the Potency result is “inactive”.

On to `O=C1NC(=O)C(c2ccccc2)(c2ccccc2)N1`, for which the Potency entry was “inactive”.

For the compound `CC(C)(C)c1ccc(C(O)CCCN2CCC(C(O)(c3ccccc3)c3ccccc3)CC2)cc1` (stereo unspecified), the Potency entry is “inactive”.

For `O=c1c(-c2ccc(O)cc2)coc2cc(O)ccc12`, the Potency is 50.1 µM (active).

For `CCN1CCC[C@H]1CNC(=O)c1cc(S(N)(=O)=O)ccc1OC`, the Potency result was “inactive”.

In the case of `O=C1NCC2(CCN(CCc3ccccc3)CC2)O1`, the Potency result was “inactive”.

`Clc1ccc(Cn2c(CN3CCCC3)nc3ccccc32)cc1`: the Potency entry is “inactive”.

Consider `NC(N)=Nc1nc(CSCC/C(N)=N/S(N)(=O)=O)cs1`, for which the Potency entry was “inactive”.

Turning to `CC(=O)N[C@@H](CS)C(=O)O`, the Potency result was “inactive”.

`CC(=O)c1ccc(S(=O)(=O)NC(=O)NC2CCCCC2)cc1`: the Potency entry is “inactive”.

With `CC(C)NCC(O)COc1cccc2[nH]ccc12` (stereo unspecified), the Potency result was “inactive”.

As to `CC1=C(/C=C/C(C)=C/C=C/C(C)=C/C(=O)Nc2ccc(O)cc2)C(C)(C)CCC1`, the Potency result is “inactive”.

For `O=c1cc(-c2ccc(O)cc2)oc2cc(O)cc(O)c12`, the Potency is 89.1 µM (active).

In the case of `COC(=O)[C@@H]1[C@H]2C[C@H]3c4[nH]c5ccccc5c4CCN3C[C@@H]2CC[C@@H]1O`, the Potency was 79.4 µM (active).
